Test results as given in PubChem BioAssay (NCI).
“And” between values parts separate entries of the source, which are not always exact repeats. Equal values may be shown once. The panel holds about 79,000 compounds, 15% with a hit somewhere; the sample as a whole holds those more often. Rule as the data show it: active = growth inhibition above about 70%; inactive = the rest. Where a SMILES comes first, the peptide text is derived from it. [ ]: non-standard residue; d: D form. The star is where a group is joined. Cbz = O=C(OCc1ccccc1)*; Nva = CCC[CH](N)C(=O)O

Key:
[1] = NCI Yeast Anticancer Drug Screen. Data for the rad50 strain (AID 155);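 also: 0% = growth of vehicle-only cultures of the same strain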; settings: S. cerevisiae rad50 strain growth inhibition, hits give high values; at 50.0 µM unless noted
Procedure, shortened: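 Growth of the mutant yeast was measured after compound exposure and referenced to vehicle-treated cultures.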

[2] = NCI Yeast Anticancer Drug Screen. Data for the mec2-1 strain (AID 157); settings: S. cerevisiae mec2-1 strain, hits give high values; at 50.0 µM unless noted
Procedure, shortened: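 mec2-1 yeast strain, carrying an alteration in DNA damage repair or cell cycle control, was exposed to compounds; growth inhibition was measured relative to vehicle-treated controls.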

[3] = NCI Yeast Anticancer Drug Screen. Data for the sgs1 mgt1 strain (AID 161);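 also: 0% = growth of cultures given vehicle only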; settings: S. cerevisiae sgs1 mgt1 strain, hits give high values; at 50.0 µM unless noted
Procedure, shortened: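 Yeast cells carrying a defined DNA-repair defect were exposed to test compounds. Growth inhibition was measured relative to vehicle-treated controls.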

[4] = NCI Yeast Anticancer Drug Screen. Data for the cln2 rad14 strain (AID 165);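 also: 0% = growth equal to vehicle treated cultures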; settings: S. cerevisiae cln2 rad14 strain, hits give high values; at 50.0 µM unless noted
Procedure, shortened: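 Yeast carrying cln2 and rad14 alterations (cell cycle control and DNA damage repair) were exposed to compounds. Growth inhibition was measured against vehicle-treated controls.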

[5] = NCI Yeast Anticancer Drug Screen. Data for the bub3 strain (AID 167); settings: S. cerevisiae bub3 mutant strain, hits give high values; at 50.0 µM unless noted
Procedure, shortened: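 Whole-cell yeast assay. The mutant strain was incubated with compounds, and growth inhibition was determined by comparison with vehicle-treated cells.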

[6] = NCI Yeast Anticancer Drug Screen. Data for the mlh1 rad18 strain (AID 175); settings: S. cerevisiae mlh1 rad18 strain growth inhibition, hits give high values; at 50.0 µM unless noted
Procedure, shortened: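 Growth inhibition of the yeast strain was measured after compound exposure and expressed relative to vehicle-treated controls. The strain carries defined defects in DNA damage repair.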

Measured: growth inhibition

C=C(C)C(C)OC(=O)Nc1ccccc1 (stereo not drawn)
inactive: [1] 12.7% | [2] -3.05% | [3] -16.1% | [4] 7.4% | [5] -3.95% | [6] -37.5%

CCC(C)C(NC(=O)Cc1ccccc1)C(=O)O (stereo not drawn)
inactive: [1] 4.55% | [2] -9.45% | [3] -4.1% | [4] -23.2% | [5] 8.95% | [6] 5.75%

O=C(O)CNC(=O)CNC(=O)CNC(=O)C(CSC(c1ccccc1)(c1ccccc1)c1ccccc1)NC(=O)OCc1ccccc1 (stereo not drawn)
inactive: [1] 20.4% | [2] 4.5% | [3] -13.7% | [4] 22.1% | [5] 10.7% | [6] 4.9%

CC[N+](CC)(CC)CCOC(=O)c1cc(OC)c(OC)c(OC)c1
inactive: [1] -16.4% | [2] -20.4% | [3] -2.35% | [4] 15.4% | [5] 4.1% | [6] -0.6%

COc1cc(CC2(C#N)c3ccccc3C=CN2C(=O)c2ccccc2)c(Oc2cc(CC3(C#N)c4ccccc4C=CN3C(=O)c3ccccc3)ccc2OC)cc1OC (stereo not drawn)
inactive: [1] 4.65% | [2] 8.85% | [3] 15.3% | [4] -5.6% | [5] 3.85% | [6] 32.9%

N#CNc1nc(N)c(-c2ccc(Cl)cc2)c(C(=O)Nc2nccs2)n1
inactive: [1] -8.85% | [2] -10.9% | [3] 3.25% | [4] 1.5% | [5] -7.75% | [6] -12.6%

O=C(O)CCCn1nnc2c(=O)[nH][nH]c(=O)c21
inactive: [1] 7.3% | [2] 5.65% | [3] 4.4% | [4] -7.75% | [5] -0.25% | [6] 11.6%

O=C(Nc1ccc(S(=O)(=O)NC2CCCCC2)cc1)Oc1ccccc1C(=O)O
inactive: [1] 49% | [2] -1.65% | [3] 39.9% | [4] 26.1% | [5] 16.1% | [6] 32.1%

N#C/C(=C\c1c[nH]c2ccccc12)C(N)=O
inactive: [1] 13.6% and 2.05% | [2] 5.15% and -7.45% | [3] 7.3% | [4] 18.8% | [5] -7.3% | [6] 22.5% and 5.8%

CC1CCC2(OC1)OC1CC3C4CCC5CC(O)CCC5(C)C4C(O)CC3(C)C1C2C (stereo not drawn)
inactive: [1] 42.5% | [2] 5.65% | [3] 43% | [4] 36.8% | [5] 52.1% | [6] 24.1%

CC1(C)N=C(N)N=C(N)N1c1ccc(N)cc1
inactive: [1] 1.7% | [2] -3.8% | [3] 2.75% | [4] -36.8% | [5] -21.4% | [6] 7.8%

CCOC(=O)c1ccc(NC(=O)Nc2cc(Cl)ccc2C)cc1
inactive: [1] 38.9% | [2] 8.45% | [3] 16.1% | [4] 6.4% | [5] 36.2% | [6] 25.4%

COc1cc(C2NC(C(=O)O)CS2)cc(OC)c1OC (stereo not drawn)
inactive: [1] -22.4% | [2] -14.7% | [3] 0.5% | [4] -19.1% | [5] -9.2% | [6] -5.85%

COc1ccc(-[n+]2nc(S(=O)(=O)O)c(/C=C/c3ccc(N(C)C)cc3)cc2C#N)cc1
inactive: [1] -13.8% | [2] -9.05% | [3] 20.1% | [4] 6.65% | [5] 5.85% | [6] -9.5%

Cc1ccccc1C(=O)c1cccc2cccc(C(=O)c3ccccc3C)c12
inactive: [1] 13% | [2] 0.75% | [3] -10.8% | [4] 7.8% | [5] 10.8% | [6] 1.15%

Nc1ccc(N=Nc2c(S(=O)(=O)O)cc3ccccc3c2S(=O)(=O)O)cc1
inactive: [1] -23% | [2] -30.4% | [3] -38.2% | [4] -18.3% | [5] -46.5% | [6] -27.6%

O=C(C[n+]1ccccc1)c1ccc(O)c(I)c1
inactive: [1] -5.4% | [2] 7.65% | [3] 21.9% | [4] 21.7% | [5] 0.35% | [6] 7.4%

O=C(O)c1ccc(Cl)o1
inactive: [1] 7.7% | [2] -3.6% | [3] -23.1% | [4] -1.05% | [5] 10.1% | [6] 5.6%

O=c1nc(NCc2ccco2)ccn1C1OC(CO)C(O)C1O (stereo not drawn)
inactive: [1] 12.3% | [2] 9.45% | [3] 12.6% | [4] 13.9% | [5] -0.2% | [6] 14.6%

OC(CN1CCCCC1)c1cc(-c2ccccc2)no1 (stereo not drawn)
inactive: [1] 31.8% | [2] 11.6% | [3] 33.5% | [4] 24.6% | [5] 23.6% | [6] 16.4%

Nc1ncnc2c1c(-c1ccc(Cl)cc1)cn2-c1ccc(I)cc1
inactive: [1] 2.45% | [2] 2.45% | [3] -17.2% | [4] -7.4% | [5] -1.1% | [6] 7%

[N-]=[N+]=CC(=O)C1OC12C1CC3CC(C1)CC2C3 (stereo not drawn)
inactive: [1] -9.2% | [2] -5.85% | [3] 2.45% | [4] -6.25% | [5] 5.2% | [6] 4.55%

CCCC(NC(=O)OCc1ccccc1)C(=O)NC(CC(C)C)C(N)=O (stereo not drawn) (Cbz-[Nva]-Leu-NH2; configuration not given here)
inactive: [1] 12.9% | [2] 2.35% | [3] 5% | [4] 22.2% | [5] 6.55% | [6] 5.15%
